Reference: paper PMC5540273 (PLoS ONE, 2017)

What was measured:
Conditions in all cases: concentration: 1 μM, replicates: in singlicate; n = 1
NIM1 = system: T1, NIM1
T1 construct: gene MGC42105

NLK = system: NLK
OSR1 = system: T2, OSR1
T2 construct: gene OXSR1

PAK1 = system: PAK1
PAK2 = system: PAK2
PAK3 = system: PAK3
PAK4 = system: PAK4
PAK6 = system: PAK6
PAK7 = system: PAK7
PCTK1 = system: T3, PCTK1
T3 construct: gene CDK16
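Note: KINOMEscan kinase panel screen.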

Cc1cccc(Nc2nc(N[C@H]3CCNC3)ncc2C(N)=O)c1.Cl [GSK2197149]
%Inh (NIM1): 11%
%Inh (NLK): 0%
%Inh (OSR1): 18%
%Inh (PAK1): 38%
%Inh (PAK2): 70%
%Inh (PAK3): 66%
%Inh (PAK4): 95.8%
%Inh (PAK6): 78%
%Inh (PAK7): 98%
%Inh (PCTK1): 14%

CSc1cccc2c(-c3ccncn3)c(-c3ccc(F)cc3)nn12 [GW514786]
%Inh (NIM1): 19%
%Inh (NLK): 70%
%Inh (OSR1): 8%
%Inh (PAK1): 11%
%Inh (PAK2): 25%
%Inh (PAK3): 19%
%Inh (PAK4): 0%
%Inh (PAK6): 3%
%Inh (PAK7): 0%
%Inh (PCTK1): 2%

CN(C)S(=O)(=O)c1cc(-c2ccc3nccc(-c4cccc(S(N)(=O)=O)c4)c3c2)cnc1N [GSK1669921]
%Inh (NIM1): 11%
%Inh (NLK): 4%
%Inh (OSR1): 0%
%Inh (PAK1): 7%
%Inh (PAK2): 21%
%Inh (PAK3): 39%
%Inh (PAK4): 1%
%Inh (PAK6): 3%
%Inh (PAK7): 0%
%Inh (PCTK1): 5%

c1ccc(Oc2ccc(Nc3ccnc4cc(-c5ccc(CNCCN6CCOCC6)o5)ccc34)cc2)nc1 [GW567145]
%Inh (NIM1): 20%
%Inh (NLK): 12%
%Inh (OSR1): 2%
%Inh (PAK1): 0%
%Inh (PAK2): 0%
%Inh (PAK3): 3%
%Inh (PAK4): 0%
%Inh (PAK6): 0%
%Inh (PAK7): 0%
%Inh (PCTK1): 0%

Nc1ncc(-c2cccnc2)c2scc(-c3ccc4c(c3)CCN4C(=O)Cc3ccccc3)c12 [GSK683281]
%Inh (NIM1): 11%
%Inh (NLK): 47%
%Inh (OSR1): 19%
%Inh (PAK1): 18%
%Inh (PAK2): 19%
%Inh (PAK3): 62%
%Inh (PAK4): 18%
%Inh (PAK6): 0%
%Inh (PAK7): 7%
%Inh (PCTK1): 1%

Cn1cc(-c2ccc3c(c2)CCN3C(=O)Cc2cccc(F)c2)c2c(N)ncnc21 [GSK2603358]
%Inh (NIM1): 24%
%Inh (NLK): 0%
%Inh (OSR1): 37%
%Inh (PAK1): 0%
%Inh (PAK2): 0%
%Inh (PAK3): 31%
%Inh (PAK4): 0%
%Inh (PAK6): 0%
%Inh (PAK7): 0%
%Inh (PCTK1): 4%

Cc1ccc(S(=O)(=O)Nc2ccc(Nc3nccc(Nc4cccc5[nH]ncc45)n3)cc2)cc1 [GSK581271]
%Inh (NIM1): 26%
%Inh (NLK): 56%
%Inh (OSR1): 13%
%Inh (PAK1): 14%
%Inh (PAK2): 12%
%Inh (PAK3): 35%
%Inh (PAK4): 0%
%Inh (PAK6): 18%
%Inh (PAK7): 0%
%Inh (PCTK1): 2%

CCn1c(-c2nonc2N)nc2c(C#CC(C)(C)O)nc(OC[C@H](N)c3ccccc3)cc21 [GSK943949]
%Inh (NIM1): 0%
%Inh (NLK): 7%
%Inh (OSR1): 0%
%Inh (PAK1): 0%
%Inh (PAK2): 0%
%Inh (PAK3): 27%
%Inh (PAK4): 94.6%
%Inh (PAK6): 97.9%
%Inh (PAK7): 98%
%Inh (PCTK1): 0%

CC(=O)Nc1nc2cnc(Nc3cc(NC(=O)c4cccc(C5(C#N)CC5)c4Cl)ccc3C)nc2s1
%Inh (NIM1): 6%
%Inh (NLK): 33%
%Inh (OSR1): 0%
%Inh (PAK1): 12%
%Inh (PAK2): 0%
%Inh (PAK3): 0%
%Inh (PAK4): 7%
%Inh (PAK6): 0%
%Inh (PAK7): 9%
%Inh (PCTK1): 6%

CC(=O)N1CCN(c2ccc(Nc3nccc(-c4sc(C(C)C)nc4-c4cccc(NS(=O)(=O)c5cccc(Cl)c5)c4)n3)cn2)CC1 [GSK1660437]
%Inh (NIM1): 0%
%Inh (NLK): 91.8%
%Inh (OSR1): 5%
%Inh (PAK1): 72%
%Inh (PAK2): 90.1%
%Inh (PAK3): 57%
%Inh (PAK4): 0%
%Inh (PAK6): 0%
%Inh (PAK7): 0%
%Inh (PCTK1): 98.6%

COc1ccc(Nc2nccc(N3CCC(NC(=O)Nc4cccc(OC)c4)C3)n2)cc1 (stereo not shown) [GSK1379742]
%Inh (NIM1): 22%
%Inh (NLK): 0%
%Inh (OSR1): 0%
%Inh (PAK1): 44%
%Inh (PAK2): 27%
%Inh (PAK3): 0%
%Inh (PAK4): 0%
%Inh (PAK6): 0%
%Inh (PAK7): 0%
%Inh (PCTK1): 4%

O=C(Nc1cccc(Oc2ccc3nc(NC(=O)C4CC4)cn3n2)c1)c1ccccc1C(F)(F)F
%Inh (NIM1): 0%
%Inh (NLK): 37%
%Inh (OSR1): 0%
%Inh (PAK1): 8%
%Inh (PAK2): 6%
%Inh (PAK3): 4%
%Inh (PAK4): 0%
%Inh (PAK6): 9%
%Inh (PAK7): 0%
%Inh (PCTK1): 0%

CN(c1ccc(NC(=O)Nc2cc(C(F)(F)F)ccc2F)cc1)c1ccnc(Nc2ccc(S(N)(=O)=O)cc2)n1 [GW809893]
%Inh (NIM1): 0%
%Inh (NLK): 78%
%Inh (OSR1): 6%
%Inh (PAK1): 2%
%Inh (PAK2): 11%
%Inh (PAK3): 23%
%Inh (PAK4): 2%
%Inh (PAK6): 10%
%Inh (PAK7): 0%
%Inh (PCTK1): 69%

CC(C)c1nc(-c2cccc(NS(=O)(=O)c3c(F)cccc3F)c2F)c(-c2ccnc(Nc3ccc(N4CCOCC4)nc3)n2)s1 [GSK2008607]
%Inh (NIM1): 1%
%Inh (NLK): 97.5%
%Inh (OSR1): 0%
%Inh (PAK1): 27%
%Inh (PAK2): 18%
%Inh (PAK3): 93.3%
%Inh (PAK4): 0%
%Inh (PAK6): 9%
%Inh (PAK7): 20%
%Inh (PCTK1): 99.5%

O=C(Nc1n[nH]c2cc(-c3ccoc3)ccc12)C1CC1 [SB-738481]
%Inh (NIM1): 100%
%Inh (NLK): 4%
%Inh (OSR1): 0%
%Inh (PAK1): 0%
%Inh (PAK2): 15%
%Inh (PAK3): 18%
%Inh (PAK4): 0%
%Inh (PAK6): 0%
%Inh (PAK7): 0%
%Inh (PCTK1): 61%

C[C@@H]1CC[C@@H](C(=O)Nc2ccccc2)CN1c1cc(-c2ccc3c(N)n[nH]c3c2)nc(N)n1 [GSK2286062]
%Inh (NIM1): 23%
%Inh (NLK): 11%
%Inh (OSR1): 10%
%Inh (PAK1): 20%
%Inh (PAK2): 6%
%Inh (PAK3): 0%
%Inh (PAK4): 0%
%Inh (PAK6): 0%
%Inh (PAK7): 6%
%Inh (PCTK1): 0%

Cc1ccc(F)c(C(=O)Nc2cccc(-c3nn4ccccc4c3-c3ccnc(Nc4cccc(F)c4)n3)c2)c1F [GSK361061]
%Inh (NIM1): 0%
%Inh (NLK): 77%
%Inh (OSR1): 100%
%Inh (PAK1): 4%
%Inh (PAK2): 21%
%Inh (PAK3): 42%
%Inh (PAK4): 3%
%Inh (PAK6): 0%
%Inh (PAK7): 14%
%Inh (PCTK1): 0%

COc1ccc(-c2coc3ccc(-c4nnc(SCc5ccc(OC)c(C(F)(F)F)c5)o4)cc23)cc1
%Inh (NIM1): 0%
%Inh (NLK): 10%
%Inh (OSR1): 3%
%Inh (PAK1): 0%
%Inh (PAK2): 3%
%Inh (PAK3): 22%
%Inh (PAK4): 1%
%Inh (PAK6): 17%
%Inh (PAK7): 3%
%Inh (PCTK1): 0%

Cl.Cl.NCC(C(=O)Nc1cc(Br)c(-c2ccnc3[nH]ccc23)s1)c1ccccc1 (stereo not shown) [GSK1269851]
%Inh (NIM1): 11%
%Inh (NLK): 0%
%Inh (OSR1): 36%
%Inh (PAK1): 17%
%Inh (PAK2): 32%
%Inh (PAK3): 27%
%Inh (PAK4): 0%
%Inh (PAK6): 0%
%Inh (PAK7): 51%
%Inh (PCTK1): 11%
